The values below come from PubChem BioAssay.

Experiment [1] in a line: loss of swimming-algae plug formation – whole organism, Chlamydomonas reinhardtii, WT vs cilia-less mutant, absorbance, 96-well, primary screen (AID 463189).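 Note: 0% = wild type cc124 cells in DMSO and 100% = ciliumless bld1 mutant cells.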 The note with it: Chlamydomonas reinhardtii gravitaxis, OD600 absorbance, 2 days; at 10 µM; stronger effect = higher value.
Experiment [2] in a line: reduction of polyQ htt aggregates in cells – imaging, exon1htt(103Q)mCFP cells, high-content imaging, primary screen (AID 483;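 active = visual image review flags a hit and inhibition of aggregation exceeds 20%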;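 note: compound exposure lasted 3 days before fixation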;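 for nuclei count: percent of the per-plate median nuclei count of sample wells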). The note with it: exon1htt(103Q)mCFP cell line, aggregate imaging, at 2 µM; inhibition of aggregation: stronger effect = higher value; nuclei count: measured here: cell count, toxicity.
Experiment [3] can be described thus: endothelial E-selectin expression blockers – imaging, HUVEC, immunofluorescence, MLSMR starter and 10KST1 sets, primary screen (AID 487;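 active = visually confirmed hit in the image check and inhibition above 20%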;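 for inhibition: signal is fraction of cell area covered by stained E-selectin grains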;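 for nuclei count: 100% = median nuclei count of all wells on the same plate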). The note with it: HUVEC TNFalpha-induced E-selectin immunofluorescence imaging, at 2 µM; inhibition: stronger effect = higher value; nuclei count: measured here: cell number, toxicity.
Experiment [4] is described as follows: Primary imaging screen for DUSP6 inhibitors that restore phospho-Erk in transfected HeLa cells, chemical complementation (AID 609;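 active = compounds giving at least 50% inhibition in the cell-based MKP-3 phosphatase rescue imaging test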;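 for inhibition: phospho-Erk level distribution per well compared with pooled transfected vehicle control wells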). Conditions: HeLa MKP-3 transfected, phospho-Erk imaging KS statistic, at 10 µM.
Experiment [5] addresses Dual specificity protein phosphatase 6 (Homo sapiens) (UniProt Q16828). The experiment is described as above. Conditions: HeLa MKP-3 transfected, phospho-Erk imaging KS statistic, at 10 µM, stronger effect = higher value.
In experiment [6] the target is Voltage-gated potassium channel subunit beta-2 (Rattus norvegicus) (UniProt P62483). Description: inhibitors of rat Kvbeta2 reductase activity – biochemical, NADPH fluorescence, primary screen (AID 622;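 active = fluorescence slope higher than the sample average by over 3 SD, cut at about -0.22 in these data, passing the limit was not always enough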;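 note: slope of raw intensity against log time taken from 70 to 1610 s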). The note with it: recombinant KvBeta, 4-cyanobenzaldehyde reduction, at 10 µM, stronger effect = higher value.
Voltage-gated potassium channel subunit beta-2 (Rattus norvegicus), sequence (P62483 whole entry, looked up): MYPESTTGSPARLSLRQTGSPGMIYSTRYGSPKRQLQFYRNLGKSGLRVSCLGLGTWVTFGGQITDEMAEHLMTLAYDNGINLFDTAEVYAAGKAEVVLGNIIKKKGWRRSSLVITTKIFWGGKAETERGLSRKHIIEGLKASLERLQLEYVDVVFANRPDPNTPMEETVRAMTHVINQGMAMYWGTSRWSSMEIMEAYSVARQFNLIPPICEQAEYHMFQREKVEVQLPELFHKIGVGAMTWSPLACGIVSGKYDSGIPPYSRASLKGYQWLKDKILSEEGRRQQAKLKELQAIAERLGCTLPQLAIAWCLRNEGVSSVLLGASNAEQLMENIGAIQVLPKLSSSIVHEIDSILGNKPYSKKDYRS
Experiment [7] shares this target. The experiment is described as follows: enhancers of rat Kvbeta2 NADPH turnover – biochemical, NADPH fluorescence, primary screen (AID 623;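 active = NADPH fluorescence slope more negative than the mean of all samples by about 3 SD, 99.7% confidence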;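 note: fluorescence intensity change per second fitted from 20 to 320 s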). The note with it: Recombinant KvBeta, NADPH fluorescence decrease slope, 10 min; at 10 µM; stronger effect = lower value.
The target of experiment [8] is Alpha-2C adrenergic receptor (Homo sapiens) (UniProt P18825). The experiment is described as follows: compounds altering alpha2C-coupled GIRK flux – cell-based, HEK293 alpha2C/GIRK1/2, thallium flux, primary screen (AID 624;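 active = fluorescence slope after compound addition differing from the mean of all screened samples at 99.7% confidence, in either direction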;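 note: slope of fluorescence ratio to pre-addition baseline per second over 15 to 24 s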). The note with it: thallium flux BTC fluorescence, at 10 µM, actives lie on both sides.
Alpha-2C adrenergic receptor (Homo sapiens), sequence (P18825 whole entry, looked up): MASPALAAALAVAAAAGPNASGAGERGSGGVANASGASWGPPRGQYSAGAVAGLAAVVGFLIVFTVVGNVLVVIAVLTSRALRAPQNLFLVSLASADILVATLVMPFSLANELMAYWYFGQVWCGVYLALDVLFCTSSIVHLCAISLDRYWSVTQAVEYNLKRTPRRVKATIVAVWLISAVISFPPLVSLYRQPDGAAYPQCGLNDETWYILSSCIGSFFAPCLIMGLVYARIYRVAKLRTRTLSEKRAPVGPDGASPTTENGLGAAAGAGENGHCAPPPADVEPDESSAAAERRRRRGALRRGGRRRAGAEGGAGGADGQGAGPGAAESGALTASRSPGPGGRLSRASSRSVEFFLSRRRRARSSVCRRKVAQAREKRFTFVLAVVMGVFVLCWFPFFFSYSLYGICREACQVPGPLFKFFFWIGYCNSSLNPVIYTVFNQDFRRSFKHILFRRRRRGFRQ
Experiment [9] can be described thus: inhibitors of larval lipid processing in zebrafish, primary screen, whole organism, PED6 fluorescence, gall bladder and intestine (AID 686;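 active = a full or partial loss of lipid-probe fluorescence in the fish gall bladder, intestine or both, judged by eye; inactive = no fluorescence loss, or compound toxic to the fish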;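 note: larvae 5 to 7 days old with five fish per well; signal comes from phospholipase A2 cleavage of quenched PED6 carried via bile; overnight exposure to compound and PED6 before scoring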). The note with it: Zebrafish larvae PED6 lipid processing, fluorescence scoring.
The nature of experiment [10]: blockers of RIG-like receptor reporter activation – cell-based, Sendai virus stimulus, luciferase, 10K MLSCN set, TLR/RLR signaling modifier project, primary screen (AID 602276;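 active = inhibition at or above 50% at 10 µM; inactive = inhibition below 50%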;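 note: firefly luciferase from ISG56 promoter only with Renilla not read in this screen; 0% = Sendai virus plus DMSO and 100% = medium plus DMSO without virus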). Conditions: HEK293 RL24 IRF3 luciferase reporter, at 10 µM, stronger effect = higher value. In general terms: A reporter such as luciferase makes a cellular process visible.
Experiment [11] is described as follows: TLR3 IRF3 reporter activation blockers – cell-based, poly I:C stimulus, luciferase, 10K MLSCN set, primary screen (AID 602277;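 active = inhibition of the reporter signal at or above 50%; inactive = inhibition below 50%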). Conditions: HEK293-TLR3 RL24 IRF3 luciferase reporter, at 10 µM, stronger effect = higher value.
Experiment [12] has as its target Muscarinic acetylcholine receptor M4 (Homo sapiens) (UniProt P08173). The experiment is described as follows: M4-linked GIRK flux change, two-sided – cell-based, HEK293 M4/GIRK, thallium flux, BTC-AM, M4 allosteric agonist project, primary screen (AID 625;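 active = fluorescence slope after compound addition differing from the mean of all tested samples at 99.7% confidence, mostly higher but some lower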;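 note: thallium influx through GIRK channels coupled to M4 in HEK293 cells with BTC-AM dye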). Conditions: at 10 µM, actives lie on both sides.
The mark [13] stands for this setting: measured here: cell density z-score.
Setting [14] is: measured here: nuclear c-Myc green intensity z-score.
The mark [15] stands for this setting: measured here: nuclear pErk red intensity z-score, stronger effect = higher value.

Values joined by “and” are separate entries in the source; they are usually repeats but may differ in a detail not shown here. Equal values may be shown once. Active and inactive are the calls of the source.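 Rule for the calls, unless noted: active = inhibition at or above 50% relative to wild type and mutant plate controls; inactive = inhibition below 50%.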

Dual specificity protein phosphatase 6 (Homo sapiens), sequence (Q16828 whole entry, looked up): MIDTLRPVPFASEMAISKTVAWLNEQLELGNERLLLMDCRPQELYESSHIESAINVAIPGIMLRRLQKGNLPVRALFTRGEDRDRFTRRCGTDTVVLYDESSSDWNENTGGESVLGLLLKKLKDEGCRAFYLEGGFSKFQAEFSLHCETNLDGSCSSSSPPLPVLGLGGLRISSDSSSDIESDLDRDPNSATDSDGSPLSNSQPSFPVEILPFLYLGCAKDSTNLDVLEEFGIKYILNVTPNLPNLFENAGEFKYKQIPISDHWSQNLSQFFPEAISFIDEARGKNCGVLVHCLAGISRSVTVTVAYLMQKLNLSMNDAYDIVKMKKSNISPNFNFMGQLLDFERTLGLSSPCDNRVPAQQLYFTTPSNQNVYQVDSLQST
Muscarinic acetylcholine receptor M4 (Homo sapiens), sequence (P08173 whole entry, looked up): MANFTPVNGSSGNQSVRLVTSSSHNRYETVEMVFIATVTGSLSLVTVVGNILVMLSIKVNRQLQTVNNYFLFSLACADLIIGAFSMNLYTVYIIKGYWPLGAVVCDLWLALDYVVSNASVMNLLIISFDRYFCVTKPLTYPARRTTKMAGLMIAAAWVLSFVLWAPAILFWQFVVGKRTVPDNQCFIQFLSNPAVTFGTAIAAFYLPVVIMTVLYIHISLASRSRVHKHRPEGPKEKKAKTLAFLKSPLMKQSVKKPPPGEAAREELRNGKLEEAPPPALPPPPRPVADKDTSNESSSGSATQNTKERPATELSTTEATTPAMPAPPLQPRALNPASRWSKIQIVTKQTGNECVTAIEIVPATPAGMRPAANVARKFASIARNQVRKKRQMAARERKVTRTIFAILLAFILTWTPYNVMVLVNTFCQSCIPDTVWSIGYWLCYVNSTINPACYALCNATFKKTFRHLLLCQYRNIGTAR

By inhibition is commonly meant the change of the read-out against control, counted positive when it falls. Consider `NNC(N)=O`, for which, in experiment [1], the inhibition was 1.88% (inactive).

`C[C@]12CC[C@@H](O)CC1CC[C@@H]1[C@@H]2CC[C@]2(C)C(=O)CC[C@@H]12` (stereo partly drawn): in experiment [1], the inhibition is 0.791% (inactive).

In the case of `CC(Cc1ccc(O)cc1)NCC(O)c1cc(O)cc(O)c1` (stereo not drawn), the inhibition in experiment [1] was 1.02% (inactive).

In the case of `C[C@@H]1O[C@H](C[N+](C)(C)C)CS1`, the inhibition in experiment [1] was 4.65% (inactive).

For the compound `NC(=O)CN1CCCC1=O`, in [1], the inhibition is -12.5% (inactive).

With `Cc1nc(-c2ccc(-c3ccc(C(=O)N4CCc5cc6c(cc54)C4(CCN(C)CC4)CO6)cc3)c(C)c2)no1`, the inhibition in experiment [1] is 141% (active).

Regarding `N[C@H](CCCCCP(=O)(O)O)C(=O)O`, the inhibition in experiment [1] is -8.7% (inactive).

For `NCCc1c[nH]c2ccccc12`, the inhibition in experiment [1] is 2.92% (inactive).

With `CP(=O)(O)C1=CCNCC1`, in experiment [1], the inhibition is 10% (inactive).

Take `CC(Cc1ccc(OCC(=O)O)cc1)NCC(O)c1cccc(Cl)c1` (stereo not drawn): in experiment [1], the inhibition was 1% (inactive).

Regarding `Cc1sc2ccccc2c1CC1=NCCN1`, the inhibition in [1] was 20.7% (inactive).

Regarding `C#CCOC(=O)C1=CCCN(C)C1`, the inhibition in [1] is 6.87% (inactive).

Take `NC(CCCCCP(=O)(O)O)C(=O)O` (stereo not drawn): the inhibition in experiment [1] is -3.46% (inactive).

As to `CN1CC[C@@]2(C)c3cc(O)ccc3N(C)C12` (stereo partly drawn), the inhibition in experiment [1] is -1.8% (inactive).

Turning to `COC(=O)N1CCN(C(=O)Cc2ccc(Cl)c(Cl)c2)C(CN2CCCC2)C1` (stereo not drawn), the inhibition in experiment [1] was -0.837% (inactive).

`C[N+]1(C)C2CCC1CC(OC(=O)C(CO)c1ccccc1)C2` (stereo not drawn): the inhibition in experiment [1] was -0.808% (inactive) and 1.27% (inactive).

On to `COc1ccc2c(c[n+](C)c3c4cc5c(cc4ccc23)OCO5)c1OC`, for which, in experiment [1], the inhibition was 47% (inactive).

`CCC1(C2=NCCN2)Cc2ccccc2O1` (stereo not drawn): in [1], the inhibition was -5.93% (inactive).

On to `CC(C)NP(=O)(NC(C)C)OP(=O)(NC(C)C)NC(C)C`, for which the inhibition in experiment [1] is 5.29% (inactive).

As to `CC(C)NC(C)Cc1ccc(I)cc1` (stereo not drawn), the inhibition in experiment [1] was 22.2% (inactive).

With `CCCN(CCC)C1CCc2cccc(O)c2C1` (stereo not drawn), the inhibition in experiment [1] is 1.17% (inactive).

Turning to `COC[C@H]1OC(=O)c2coc3c2[C@@]1(C)C1=C(C3=O)C2CCC(=O)[C@@]2(C)C[C@H]1OC(C)=O` (stereo partly drawn), in [1], the inhibition is 4.09% (inactive).

Consider `CN(C)[C@@H]1C(=O)C(C(N)=O)=C(O)[C@@]2(O)C(=O)C3=C(O)c4c(O)cccc4[C@@](C)(O)[C@H]3[C@H](O)[C@@H]12`, for which the inhibition of aggregation in experiment [2] is 62.6% (active). For the same compound, the nuclei count turned out to be 102% in [2] and 123% in experiment [3]. Moreover, the inhibition is -42.6% (inactive) in experiment [3]; 8% (inactive) in experiment [5]; 12% (inactive) in experiment [1]; -6.24% (inactive) in experiment [10]; 5.5% (inactive) in experiment [11]. The results for the z-score in experiment [4] (setting [13]), in experiment [4] (setting [14]) and in [4] (setting [15]) were 1.9, -1.29 and -0.511, respectively. Further, in experiment [6], the fluorescence slope is -0.459 (inactive). The NADPH fluorescence slope in experiment [7] is -9.9e-05 (inactive). In experiment [8], the slope was 0.00569 (inactive). Moreover, in experiment [9], the outcome was inactive.

Regarding `c1ccc2sc(C3(N4CCCCC4)CCCCC3)cc2c1`, the inhibition in [1] is -0.941% (inactive).

With `CCNC(=O)[C@H]1O[C@@H](n2cnc3c(N)ncnc32)C(O)[C@H]1O` (stereo partly drawn), in [1], the inhibition is -1.46% (inactive).

Turning to `COc1ccc2c(c1)c(C(=O)O)c(C)n2CC(C)C`, the results for the inhibition in experiment [3], in [5] and in experiment [1] were 37.7% (inactive), -2.07% (inactive) and 36.3% (inactive), respectively. The nuclei count in experiment [3] amounted to 86.4%. The z-score in experiment [4] (setting [13]) was -0.228; in experiment [4] (setting [14]), -1.03; in [4] (setting [15]), 0.232. In addition, the fluorescence slope in experiment [6] was -0.462 (inactive); in [12], 0.00491 (inactive). In addition, the NADPH fluorescence slope in experiment [7] was -3.5e-05 (inactive). Moreover, the outcome in [9] was inactive.

As for `CC(C)(C)NCC(O)c1ccccc1Cl` (stereo not drawn), the inhibition in experiment [1] is 8.05% (inactive).

On to `O=S1(=O)N(CCN2CC=C(c3c[nH]c4cc(F)ccc34)CC2)c2cccc3c2N1CCC3`, for which the inhibition in [1] was -4.93% (inactive).

For `CC(C)(O)[C@@H]1[C@H]2OC(=O)[C@@H]1[C@]1(O)C[C@H]3O[C@]34C(=O)O[C@H]2[C@]14C` (tested in a mixture with another compound), in experiment [1], the inhibition is -1.93% (inactive).

As for `CCCC(C)(COC(N)=O)COC(=O)NC(C)C` (stereo not drawn), the inhibition of aggregation in experiment [2] was 18.2% (inactive). The nuclei count in experiment [2] was found to be 100%; in [3], 106%. Further, the inhibition in [3] was 0.8% (inactive); in experiment [5], -0.493% (inactive); in [1], -1.2% (inactive) and -10.3% (inactive); in experiment [10], 3.15% (inactive); in experiment [11], 14.5% (inactive). Besides, the z-score is -1.69 in [4] (setting [13]), 0.189 in [4] (setting [14]) and -1.67 in [4] (setting [15]). For the same compound, the fluorescence slope in experiment [6] was -0.459 (inactive). The NADPH fluorescence slope in experiment [7] is 1.2e-05 (inactive). In experiment [8], the slope was 0.0053 (inactive). Moreover, the outcome in [9] was inactive.

For `C[C@]12CCC(=O)C=C1CC[C@@H]1[C@@H]2CC[C@]2(C)C(=O)CC[C@@H]12`, the inhibition of aggregation in [2] is 16.3% (inactive). Further, the values for the nuclei count in experiment [2] and in experiment [3] were 88.1% and 117%, respectively. For the same compound, the inhibition in experiment [3] was -105% (inactive); in experiment [5] it was 11.3% (inactive); in experiment [1], 3.25% (inactive) and 26.7% (inactive); in [10], 5% (inactive); in experiment [11], 31.7% (inactive). Further, the z-score was -1.04 in experiment [4] (setting [13]), -1.5 in experiment [4] (setting [14]) and 2.67 in experiment [4] (setting [15]). The fluorescence slope in experiment [6] is -0.41 (inactive). In addition, the NADPH fluorescence slope in [7] was 2.5e-05 (inactive). The slope in experiment [8] was 0.00365 (inactive). In addition, the call in [9] was inactive.

`CC[C@@H]1C(=O)OC[C@@H]1Cc1cncn1C`: the inhibition of aggregation in experiment [2] is 8.3% (inactive) and -13.2% (inactive). Also, the nuclei count in experiment [2] is 112% and 101%; in [3], 122% and 127%. The inhibition in experiment [3] is -46.3% (inactive) and -64.9% (inactive); in [5] it was 11.3% [cells stimulated with TPA for 15 min] (inactive) and 10.2% [cells stimulated with TPA for 15 min] (inactive); in [10] it was 18.4% (inactive) and -3.13% (inactive); in [11], 19% (inactive) and 27% (inactive). For the same compound, the z-score in experiment [4] (measured here: cell density z-score, cells stimulated with TPA for 15 min) is 0.654 and -2.12; in experiment [4] (measured here: nuclear c-Myc green intensity z-score, cells stimulated with TPA for 15 min) it was -1.14 and -0.253; in experiment [4] (measured here: nuclear pErk red intensity z-score, stronger effect = higher value, cells stimulated with TPA for 15 min), 0.525 and 1.62. The fluorescence slope in experiment [6] was -0.572 (inactive) and -0.488 (inactive). For the same compound, the NADPH fluorescence slope in experiment [7] was 7.3e-06 (inactive) and -6e-05 (inactive). In [9], the outcome is “inactive [screened at 20 µM (by protocol)]”.

Regarding `Clc1ccc(C(c2ccc(Cl)cc2)n2cc[n+](CC(OCc3ccc(Cl)cc3Cl)c3ccc(Cl)cc3Cl)c2)cc1` (stereo not drawn), the inhibition in experiment [1] was 133% (active).

With `NC(=O)c1ccc(OCC(O)CN2CC=C(c3ccc(F)cc3)CC2)cc1` (stereo not drawn), the inhibition in [1] was -9.43% (inactive).
